Shn3 inh set2 – inhibitors of Schnurri-3 3'UTR reporter in osteoblasts | Clone20 osteoblast Shn3 3'UTR firefly luciferase, 24 h | inhibition, % at 12.5 µM | 360,000 compounds, 0.52% hits;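 active = mean inhibition of at least 75% with every replicate also reaching 75%; inconclusive = mean inhibition at least 75% but some replicate below; inactive = mean inhibition below 75%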
Jurkat NFkB inh – lowers PMA/ionomycin-induced NF-kB signal in Jurkat cells. PMA/ionomycin-induced NF-kB luciferase reporter, luminescence. inhibition, % at 4 µM. 330,000 compounds, 0.53% hits. AID 435003; in the data active = inhibition above about 50%
Gli-Sufu antag – blocks Gli-Sufu signaling in a luciferase reporter; 340,000 compounds, 0.74% hits; AID 588413; inhibition, % at 5 µM; Sufu-KO-LIGHT fibroblasts, Gli luciferase reporter luminescence;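 active = inhibition above about 55%, limit read from the data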
aSyn UTR inh – 5' untranslated region of α-synuclein, MLPCN primary screen; alpha-synuclein 5'UTR reporter, inhibitor activity; inhibition, % (tested at 7.5 µM); 300,000 compounds, 0.82% hits; in the data active = inhibition above about 60%; inconclusive = no clear call, values can overlap the other calls;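 also: H4 neuroglioblastoma cells stably carrying SNCA 5'UTR luciferase fusion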
H9c2 TAG inh – inhibitors of triacylglycerol accumulation; H9c2 cells, Nile Red lipid (TAG) fluorescence; cells loaded with 200 µM oleic acid; 230,000 compounds, 0.66% hits; inhibition, % at 12.5 µM;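 active = pattern-corrected inhibition of lipid staining of at least 50% with the nuclear-stain viability signal not falling by more than 50%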
697 NFkB inh – lowers PMA/ionomycin-induced NF-kB signal in 697 B cells. AID 435022. 697 B-cell NF-kB luciferase reporter, 16 h. 330,000 compounds, 0.33% hits. inhibition, % at 4 µM; in the data active = inhibition above about 35%
Jurkat NFkB conf – inhibitors of the PMA/ionomycin-induced NF-kB reporter in Jurkat cells, retest; shares compounds with Jurkat NFkB inh; Jurkat NF-kB luciferase, 16 h; inhibition, % at 4 µM; 2,700 compounds, 27% hits; AID 435020;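 active = inhibition reaching about 45% at 4 µM in either replicate, limit read from the data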
697 NFkB conf – lowers PMA/ionomycin-induced NF-kB signal in 697 B cells; shares compounds with 697 NFkB inh; 697 B-cell NF-kB luciferase, 16 h; inhibition, % at 4 µM; 2,000 compounds, 35% hits; AID 449746; in the data active = inhibition mostly above about 28%, no sharp cut-off; inactive = mostly below about 22%
Gli-Sufu confirm – Gli-SUFU antagonism confirmation, single concentration; shares compounds with Gli-Sufu antag; Sufu-KO-LIGHT cells, Gli luciferase reporter, luminescence; inhibition, % at 5 µM; 2,500 compounds, 40% hits; AID 602428;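 active = mean inhibition at 5 µM reaching about 45%, limit read from the data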
SufuKO cytotox – cytotoxic in Gli-SUFU antagonist counter-screen; shares compounds with Gli-Sufu antag; Sufu-KO-LIGHT cells cytotoxicity, ATP luminescence; cytotoxicity, % at 5 µM; 2,500 compounds, 32% hits; AID 651994;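 active = mean cytotoxicity at 5 µM above about 25%, limit read from the data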;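 also: cells exposed to compound overnight for roughly 16 to 18 hours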
Wnt3a counter – counter-screen for Gli-SUFU antagonists: Wnt3a reporter inhibition. shares compounds with Gli-Sufu antag. Wnt-LIGHT cells, Wnt3a-driven luciferase reporter, luminescence. inhibition, % at 6.25 µM. 2,500 compounds, 20% hits;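 active = mean inhibition above about 25%, limit read from the data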
A number is an active result; - = inactive; ? = inconclusive; . = not tested or not shown. A selection: hits, their analogues and other compounds. The true share with any hit is near 2.3%.

SMILES	Shn3 inh set2	Jurkat NFkB inh	Gli-Sufu antag	aSyn UTR inh	H9c2 TAG inh	697 NFkB inh	Jurkat NFkB conf	Gli-Sufu confirm	SufuKO cytotox	Wnt3a counter	others
CC(C)(C)c1nnc(N/N=C/c2ccccc2O)n(N)c1=O	90	56	61	110	.	-	73	71	51	55
Cc1nc2cc(NC(=O)c3ccc(Br)s3)ccc2s1	-	-	-	-	-	-	-	.	.	.
CN(C)CCn1c2ccccc2c2nc3ccc([N+](=O)[O-])cc3cc21	-	60	-	104	56	-	-	-	-	-	697 NFkB conf=-
NC(=O)CC(NC(=O)c1ccc(Br)cc1)c1ccc(N2CCCCCC2)c([N+](=O)[O-])c1 (stereo not drawn)	89	54	61	-	-	-	-	-	-	-
O=C(Cc1nc(=O)c2ccccc2s1)Nc1ccccc1	-	-	-	-	.	-	-	.	.	.	697 NFkB conf=-
O=S(=O)(c1cc(F)ccc1F)N1CCN(c2ncnc3ccccc23)CC1	88	60	59	.	-	-	58	63	58	-
COc1ccc(OC)c(NC(=O)CN(c2ccc(C)cc2)S(=O)(=O)c2c(C)noc2C)c1	-	-	-	-	-	-	.	.	.	.
Cc1cc(-n2c(SCc3ccccc3F)nc3n[nH]c(C)c3c2=N)ccc1Cl	-	-	-	-	-	-	.	-	-	-
Cc1cc(/C=N/n2cnnc2)c(C)n1-c1ccc(OCc2ccc(Cl)cc2Cl)cc1	98	70	82	113	-	40	-	82	35	68	697 NFkB conf=-
CC(C)c1cc(C(=O)Nc2cccc(Cl)c2)no1	-	-	-	.	.	-	-	.	.	.
COc1ccc(C(C(=O)NC2CCCCC2)N(C(=O)CCl)c2ccc(OC)cc2)cc1 (stereo not drawn)	92	93	84	-	.	98	-	-	-	-	697 NFkB conf=80
Nc1nc(-c2cccnc2)nc2sc3c(c12)CCCC3	-	-	-	-	.	-	-	.	.	.
Cc1ccc(S(=O)(=O)N2CCC(C(=O)N[C@@H](C)C(=O)Nc3ccc4c(c3)OCO4)CC2)cc1	-	-	-	-	.	-	.	-	-	-
N=c1ccn(CC(=O)c2ccc(-c3ccccc3)cc2)cc1	-	58	82	110	-	-	-	84	-	30
COc1ccccc1N(Cc1ccccc1)S(=O)(=O)c1cccc(C(=O)Nc2ccccn2)c1	-	-	-	-	-	-	.	.	.	.	697 NFkB conf=-
CC1CCC(Nc2nnnn2-c2ccccc2)CC1 (stereo not drawn)	-	-	-	-	.	-	.	.	.	.
C/C=C/COC(=O)c1[nH]c2c(c1C)C(=O)CC(c1ccco1)C2 (stereo not drawn)	-	59	56	67	-	-	43	67	60	-
CCN(CC)c1ccc(/C=N/Nc2nc(C)cc(=O)[nH]2)c(O)c1	-	59	91	95	.	-	-	85	41	70
COC(=O)c1ccccc1NC(=O)Cn1c(-c2nonc2N)nc2ccccc21	-	83	58	-	.	-	51	63	63	-
O=C(NC1CCN(Cc2ccccc2)CC1)c1ccc2c(c1)[nH]c(=O)n2Cc1ccc(F)cc1	-	64	-	-	.	-	-	-	-	-
CCN1CCN(C(=O)C2CCC(CNS(=O)(=O)c3ccc(NC(C)=O)cc3)CC2)CC1 (stereo not drawn)	-	-	-	-	.	-	.	.	.	.
O=C(NNC(=O)c1cccs1)c1ccc(S(=O)(=O)N2CCCCC2)cc1	-	-	-	-	.	-	.	.	.	.
CCOC(=O)C(C)Oc1cccc2c(=O)n(CC(=O)NCc3ccccc3)ccc12 (stereo not drawn)	-	72	58	73	-	-	57	48	55	-
CN1/C(=C\C(=O)c2ccco2)C(C)(C)c2ccccc21	-	57	84	-	.	-	-	81	35	-
CC(Oc1ccc(F)cc1)C(=O)Nc1ccc2ccccc2c1 (stereo not drawn)	-	-	-	-	-	-	.	.	.	.
SMILES	Shn3 inh set2	Jurkat NFkB inh	Gli-Sufu antag	aSyn UTR inh	H9c2 TAG inh	697 NFkB inh	Jurkat NFkB conf	Gli-Sufu confirm	SufuKO cytotox	Wnt3a counter	others
CCOC(=O)C1=C(C)NC(C)=C(C(=O)OCC)C1C	-	-	-	-	-	-	.	-	-	-
CC(CC(=O)NNC(=O)c1ccncc1)c1ccccc1 (stereo not drawn)	-	-	-	-	-	-	.	.	.	.
CCN(CC)S(=O)(=O)c1cc(NC(=O)CNc2cccc(S(=O)(=O)N3CCCC3)c2)ccc1C	91	57	72	-	-	-	60	66	31	-
COc1ccc(C(C(=O)NC2CCCCC2)N(C(=O)CCl)c2ccc(C)cc2)cc1 (stereo not drawn)	-	95	86	-	.	95	-	-	29	-	697 NFkB conf=-
CCN(CC)S(=O)(=O)c1ccc(S(=O)(=O)N(CC(=O)Nc2ccccc2)CC2CCCO2)cc1 (stereo not drawn)	-	-	.	-	.	-	.	.	.	.
N#Cc1cc(Br)ccc1N=C1CCCN1c1ccccc1	-	-	-	-	.	-	.	.	.	.
Cc1ccc(C(=O)C(C)OC(=O)c2ccccc2[N+](=O)[O-])cc1 (stereo not drawn)	-	-	-	-	.	-	.	.	.	.	697 NFkB conf=-
CCn1nc(C)c(CNC(=O)c2ccc(OC3CCN(Cc4ccccn4)CC3)cc2)c1C	-	65	64	-	-	-	57	66	33	38
COc1ccc(-n2c(C)c(C(=O)O)c3cc(OC)c4ccccc4c32)cc1	-	-	-	-	-	-	.	.	.	.
CC(C)(C)NC(=O)CSc1nc(O)cc(=O)[nH]1	-	-	-	-	-	-	.	.	.	.
CCOc1ccc(C(=O)NCC(=O)NCCSc2ccc(Br)cc2)cc1OCC	-	.	-	.	-	.	.	.	.	.
CN(CC1CCCN(CCc2ccc(Cl)cc2)C1)C(=O)C(=O)c1ccco1 (stereo not drawn)	-	-	-	-	.	-	.	.	.	.
N=c1c2c(n(Cc3ccc(Br)cc3)c3c1CCC3)CCCC2	-	53	88	?	-	52	-	89	38	54	697 NFkB conf=32
COc1ccc(C(=O)N=c2sc3c(C)ccc(OC)c3n2C)cc1	-	-	-	-	-	-	.	.	.	.	697 NFkB conf=-
CCc1ccc(C2=NN(CCC(=O)NC(C)c3ccc4c(c3)OCCO4)C(=O)CC2)cc1 (stereo not drawn)	-	-	-	-	-	-	.	.	.	.
Cc1cc(N2CCCCC2)nc(NCc2ccccc2)n1	88	68	-	-	-	-	-	-	-	-
O=C(N/N=C/c1ccccc1Cl)c1[nH]c2ccc(Br)cc2c1-c1ccccc1	-	64	68	71	-	-	54	58	61	-
